Experimental data: the supplement of paper PMC10849652
Targets with a hit are over-represented here; the source holds about 7,900 in all. About 0.6% of all pairs of compound and target were hits. Unmarked numbers belong to inactive results.

Legend:
Assay in all cases: log2 fold change, soluble protein after heating vs DMSO (PISA); higher = thermal stabilisation; K562 cells, 10 uM, 30 min; active = over 0.2 and 3.5 SD of the protein, either way, in both replicates (recomputed)
erlotinib = compound: C#Cc1cccc(Nc2ncnc3cc(OCCOC)c(OCCOC)cc23)c1 [erlotinib]
Outline: (§1)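 K562 cells at 2×10^6 cells/mL were given 10 μM compound for 30 min. Aliquots then went through 3 min of heating across 48°C-58°C, were pooled, and were extracted in PBS with 0.5% NP-40 at 4°C, and the supernatant after 21,000xg for 90 min was quantified by TMTpro 16plex LC-MS/MS with channel sums equalised. Thermal stability relative to control samples, from duplicates, is given as log2 fold change.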

[1] = compound: C/C(=N\NC(=O)C1=CC(=CC=C1)S(=O)(=O)N2CCOCC2)/C3=C(C=CC(=C3)Cl)O
Outline: as §1

[2] = compound: C1=CC(=C(C=C1Cl)C2=NC3=NC=CN=C3C(=N2)NC4=CC=NC=C4)F
Outline: as §1

[3] = compound: C1=CC(=CC=C1C2=NC3=C(N2)C=C(C=C3)C(=O)N)OC4=CC=C(C=C4)Cl
Outline: as §1

[4] = compound: C1=CC2=C(C=CC(=C2)/C=C\3/C(=O)NC(=NCC4=CC=CS4)S3)N=C1
Outline: as §1

[5] = compound: C1=CC2=NC=CN=C2C=C1/C=C/3\C(=O)NC(=O)S3
Outline: as §1

[6] = compound: C1=CC=C(C=C1)C2=NC(=C(N2)C3=CC=NC=C3)C4=CC(=C(C=C4)Cl)O
Outline: as §1

[7] = compound: C1=CC=C2C(=C1)C3=NNC4=CC=CC(=C43)C2=O
Outline: as §1

[8] = compound: C1CCN(C1)C(=O)NC2=CC=CC(=C2)NC3=NC=C(C(=N3)NCCC4=CN=CN4)Br
Outline: as §1

[9] = compound: C1CN(CCC1(CC2=CC=C(C=C2)Cl)N)C3=NC=NC4=C3C=CN4
Outline: as §1

Chain of UniProt Q9H0R6 (Q9H0R6 whole entry, looked up): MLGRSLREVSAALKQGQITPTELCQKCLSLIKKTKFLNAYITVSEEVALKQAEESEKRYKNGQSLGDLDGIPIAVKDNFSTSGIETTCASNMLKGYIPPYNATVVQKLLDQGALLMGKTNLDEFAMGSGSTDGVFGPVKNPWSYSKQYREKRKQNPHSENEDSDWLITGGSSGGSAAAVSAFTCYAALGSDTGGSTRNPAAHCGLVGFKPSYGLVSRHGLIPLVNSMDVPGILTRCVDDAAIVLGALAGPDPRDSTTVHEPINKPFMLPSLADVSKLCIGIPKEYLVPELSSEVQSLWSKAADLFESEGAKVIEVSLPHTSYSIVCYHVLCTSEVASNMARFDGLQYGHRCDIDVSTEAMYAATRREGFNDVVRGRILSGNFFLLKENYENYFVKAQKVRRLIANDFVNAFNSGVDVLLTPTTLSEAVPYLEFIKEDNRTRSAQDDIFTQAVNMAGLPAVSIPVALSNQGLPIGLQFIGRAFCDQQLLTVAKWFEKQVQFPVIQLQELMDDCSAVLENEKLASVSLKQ
Chain of UniProt Q9H300 (Q9H300 whole entry, looked up): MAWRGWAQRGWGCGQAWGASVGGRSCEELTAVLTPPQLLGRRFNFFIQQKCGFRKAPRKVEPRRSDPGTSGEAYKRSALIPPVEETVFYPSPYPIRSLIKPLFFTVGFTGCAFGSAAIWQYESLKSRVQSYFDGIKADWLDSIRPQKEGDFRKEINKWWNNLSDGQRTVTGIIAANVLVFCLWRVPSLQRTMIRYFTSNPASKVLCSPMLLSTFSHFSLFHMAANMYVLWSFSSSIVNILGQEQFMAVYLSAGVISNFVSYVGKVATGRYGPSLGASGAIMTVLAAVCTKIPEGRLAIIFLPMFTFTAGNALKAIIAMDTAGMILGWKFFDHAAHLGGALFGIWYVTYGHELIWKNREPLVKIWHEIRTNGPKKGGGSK
Chain of UniProt P0CAP2 (P0CAP2 whole entry, looked up): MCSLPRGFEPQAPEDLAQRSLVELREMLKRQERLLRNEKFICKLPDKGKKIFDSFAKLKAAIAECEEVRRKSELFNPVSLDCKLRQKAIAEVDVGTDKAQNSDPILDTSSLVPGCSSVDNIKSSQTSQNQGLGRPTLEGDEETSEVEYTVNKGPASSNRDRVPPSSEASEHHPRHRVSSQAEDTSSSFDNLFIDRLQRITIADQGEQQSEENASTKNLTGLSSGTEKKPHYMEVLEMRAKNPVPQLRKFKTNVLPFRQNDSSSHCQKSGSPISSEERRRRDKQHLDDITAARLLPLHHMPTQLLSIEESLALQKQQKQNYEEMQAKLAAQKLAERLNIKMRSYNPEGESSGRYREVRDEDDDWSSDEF
Chain of UniProt O15067 (O15067 whole entry, looked up): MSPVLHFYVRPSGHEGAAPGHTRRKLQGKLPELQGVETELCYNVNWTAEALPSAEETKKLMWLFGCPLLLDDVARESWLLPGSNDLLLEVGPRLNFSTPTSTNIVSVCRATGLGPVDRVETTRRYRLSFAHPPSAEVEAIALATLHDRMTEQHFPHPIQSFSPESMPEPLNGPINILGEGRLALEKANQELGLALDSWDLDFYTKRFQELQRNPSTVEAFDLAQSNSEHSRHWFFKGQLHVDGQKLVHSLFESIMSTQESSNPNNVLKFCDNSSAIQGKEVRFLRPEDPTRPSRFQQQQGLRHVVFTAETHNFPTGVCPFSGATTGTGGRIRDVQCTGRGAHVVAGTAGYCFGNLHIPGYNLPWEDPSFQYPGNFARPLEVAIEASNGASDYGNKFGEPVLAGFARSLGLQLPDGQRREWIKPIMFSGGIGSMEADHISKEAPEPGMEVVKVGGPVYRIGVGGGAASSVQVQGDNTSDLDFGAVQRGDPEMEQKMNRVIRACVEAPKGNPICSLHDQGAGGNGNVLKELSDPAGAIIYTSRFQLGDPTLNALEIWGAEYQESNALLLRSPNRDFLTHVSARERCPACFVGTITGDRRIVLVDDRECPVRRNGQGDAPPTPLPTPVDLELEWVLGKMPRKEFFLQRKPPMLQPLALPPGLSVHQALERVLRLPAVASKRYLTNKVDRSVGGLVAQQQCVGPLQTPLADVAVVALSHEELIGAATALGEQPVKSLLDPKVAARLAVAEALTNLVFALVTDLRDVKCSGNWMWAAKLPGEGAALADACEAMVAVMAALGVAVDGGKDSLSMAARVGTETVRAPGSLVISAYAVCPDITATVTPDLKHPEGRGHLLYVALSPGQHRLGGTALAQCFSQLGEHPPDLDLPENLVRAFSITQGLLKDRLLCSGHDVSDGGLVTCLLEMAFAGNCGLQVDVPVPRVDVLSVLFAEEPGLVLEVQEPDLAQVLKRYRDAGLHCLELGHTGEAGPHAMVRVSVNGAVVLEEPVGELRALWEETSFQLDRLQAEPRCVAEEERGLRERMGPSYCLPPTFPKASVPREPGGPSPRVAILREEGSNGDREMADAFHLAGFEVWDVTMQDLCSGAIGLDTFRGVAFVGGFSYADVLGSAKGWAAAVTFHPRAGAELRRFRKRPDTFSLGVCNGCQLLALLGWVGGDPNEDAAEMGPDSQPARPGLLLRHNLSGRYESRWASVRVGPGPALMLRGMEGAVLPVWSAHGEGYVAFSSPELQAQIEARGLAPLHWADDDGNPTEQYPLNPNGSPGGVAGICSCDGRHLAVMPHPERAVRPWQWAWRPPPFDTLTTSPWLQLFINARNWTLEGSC
Chain of UniProt P09884 (P09884 whole entry, looked up): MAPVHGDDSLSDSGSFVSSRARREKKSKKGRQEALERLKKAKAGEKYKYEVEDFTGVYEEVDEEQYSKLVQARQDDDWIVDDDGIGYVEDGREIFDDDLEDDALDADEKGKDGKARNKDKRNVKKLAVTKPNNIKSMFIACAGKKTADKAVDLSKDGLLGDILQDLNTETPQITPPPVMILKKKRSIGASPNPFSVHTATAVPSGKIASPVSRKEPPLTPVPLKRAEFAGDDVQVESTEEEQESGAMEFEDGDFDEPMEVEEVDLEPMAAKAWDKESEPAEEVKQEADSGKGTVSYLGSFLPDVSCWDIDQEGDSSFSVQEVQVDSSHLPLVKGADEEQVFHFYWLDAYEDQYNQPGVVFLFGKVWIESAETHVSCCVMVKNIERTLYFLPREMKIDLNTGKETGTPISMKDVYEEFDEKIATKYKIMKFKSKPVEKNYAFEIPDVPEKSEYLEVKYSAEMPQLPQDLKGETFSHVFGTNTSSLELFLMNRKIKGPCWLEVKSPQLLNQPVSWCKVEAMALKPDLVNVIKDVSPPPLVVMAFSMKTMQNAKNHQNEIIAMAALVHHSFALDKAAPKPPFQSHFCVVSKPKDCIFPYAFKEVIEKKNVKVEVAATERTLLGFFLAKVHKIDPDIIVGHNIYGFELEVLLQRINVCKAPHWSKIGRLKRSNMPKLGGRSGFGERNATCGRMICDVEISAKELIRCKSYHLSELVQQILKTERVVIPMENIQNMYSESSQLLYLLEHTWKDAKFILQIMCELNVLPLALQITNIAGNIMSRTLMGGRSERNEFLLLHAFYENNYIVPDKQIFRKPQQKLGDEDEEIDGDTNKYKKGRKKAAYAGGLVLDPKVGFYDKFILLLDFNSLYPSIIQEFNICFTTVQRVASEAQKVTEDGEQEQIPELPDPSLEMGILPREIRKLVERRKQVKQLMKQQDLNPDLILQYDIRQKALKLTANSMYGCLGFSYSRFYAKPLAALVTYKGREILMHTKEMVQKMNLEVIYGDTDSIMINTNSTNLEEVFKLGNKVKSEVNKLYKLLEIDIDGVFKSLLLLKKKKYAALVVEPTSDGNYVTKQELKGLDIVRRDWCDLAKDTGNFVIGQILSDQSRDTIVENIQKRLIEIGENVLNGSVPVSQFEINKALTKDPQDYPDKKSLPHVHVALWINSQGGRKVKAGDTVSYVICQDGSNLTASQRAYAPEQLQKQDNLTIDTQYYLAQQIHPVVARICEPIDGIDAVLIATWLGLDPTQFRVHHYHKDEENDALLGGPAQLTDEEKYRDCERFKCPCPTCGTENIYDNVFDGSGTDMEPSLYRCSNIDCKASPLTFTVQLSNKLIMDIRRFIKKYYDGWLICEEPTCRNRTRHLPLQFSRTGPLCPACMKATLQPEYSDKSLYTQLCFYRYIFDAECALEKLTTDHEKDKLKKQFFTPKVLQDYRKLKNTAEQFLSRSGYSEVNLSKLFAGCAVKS
Chain of UniProt Q9BZL6 (Q9BZL6 whole entry, looked up): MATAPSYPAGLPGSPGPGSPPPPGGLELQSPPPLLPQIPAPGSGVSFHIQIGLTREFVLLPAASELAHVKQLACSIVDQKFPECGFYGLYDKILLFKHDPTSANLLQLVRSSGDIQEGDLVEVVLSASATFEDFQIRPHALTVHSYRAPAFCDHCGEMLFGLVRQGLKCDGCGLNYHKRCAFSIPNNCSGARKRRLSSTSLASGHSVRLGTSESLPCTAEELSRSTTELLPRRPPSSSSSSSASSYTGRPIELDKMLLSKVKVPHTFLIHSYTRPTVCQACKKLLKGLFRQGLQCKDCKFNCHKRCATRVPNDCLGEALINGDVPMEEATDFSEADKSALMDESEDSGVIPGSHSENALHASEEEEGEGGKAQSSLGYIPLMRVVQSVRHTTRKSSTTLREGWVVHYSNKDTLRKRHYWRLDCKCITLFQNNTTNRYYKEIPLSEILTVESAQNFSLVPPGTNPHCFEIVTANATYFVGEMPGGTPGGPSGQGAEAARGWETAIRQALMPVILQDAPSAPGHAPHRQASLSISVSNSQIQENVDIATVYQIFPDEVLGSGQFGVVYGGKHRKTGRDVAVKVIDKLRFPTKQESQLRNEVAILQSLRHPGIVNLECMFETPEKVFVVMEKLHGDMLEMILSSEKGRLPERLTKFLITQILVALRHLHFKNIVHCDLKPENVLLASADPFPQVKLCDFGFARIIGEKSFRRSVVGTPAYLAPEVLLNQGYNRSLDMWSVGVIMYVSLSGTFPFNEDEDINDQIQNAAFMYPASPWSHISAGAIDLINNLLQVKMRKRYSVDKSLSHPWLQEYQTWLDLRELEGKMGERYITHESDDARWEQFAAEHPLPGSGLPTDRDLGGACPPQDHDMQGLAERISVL
Chain of UniProt Q15004 (Q15004 whole entry, looked up): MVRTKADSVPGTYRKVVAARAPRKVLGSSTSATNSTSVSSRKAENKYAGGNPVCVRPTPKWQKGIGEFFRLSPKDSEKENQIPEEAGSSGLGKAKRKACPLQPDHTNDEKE

Target	log2 fold change (erlotinib)	log2 fold change [1]	log2 fold change [2]	log2 fold change [3]	log2 fold change [4]	log2 fold change [5]	log2 fold change [6]	log2 fold change [7]	log2 fold change [8]	log2 fold change [9]
PPP1R14A (UniProt Q96A00)	0.047	0.004	0.004	0.063	-0.036	-0.001	0.341 (active)	0.004	0.016	0.015
QRSL1 (UniProt Q9H0R6)	0.024	0.052	0.118	-0.002	0.06	-0.023	0.071	-0.032	0.017	-0.116
PSPC1 (UniProt Q8WXF1)	-0.024	0.014	-0.036	0.043	-0.008	0.004	-0.101	-0.141	-0.033	-0.061
PCBP1 (UniProt Q15365)	-0.009	0.092	0.062	-0.031	0.011	-0.002	0.057	0.031	-0.034	0.002
PSMD6 (UniProt Q15008)	-0.024	-0.041	-0.042	0.017	-0.056	-0.007	0.09	0.053	0.002	0.016
PIGT (UniProt Q969N2)	-0.045	0.037	0.002	0.034	0.009	-0.001	0.011	0.018	-0.006	-0.003
PARP1 (UniProt P09874)	0.076	0.135	0.042	-0.005	0.098	-0.042	0.137	0.35	-0.078	-0.042
POLR2M (UniProt P0CAP2)	-0.042	-0.033	-0.054	0.004	0.05	0.055	0.041	-0.009	0.017	-0.024
PKN1 isoform 2 (UniProt Q16512)	0.018	0.088	0.064	0.055	0.059	0	0.011	0	-0.061	-0.326 (active)
PMM2 (UniProt O15305)	0.03	-0.034	0.008	-0.02	0.023	0.003	-0.014	-0.019	-0.004	0.05
PIGG (UniProt Q5H8A4)	-0.002	0.016	-0.009	0.027	0.023	0.014	-0.013	-0.003	-0.016	0.067
PHKG2 (UniProt P15735)	-0.067	-0.078	0.021	-0.003	-0.055	-0.113	0.034	0.076	-0.159	0.029
POTEI (UniProt P0CG38)	0.023	0.007	-0.009	0.011	-0.037	-0.052	0.045	0.038	-0.003	0.046
POLD3 (UniProt Q15054)	0.083	0.131	0.048	-0.031	0.048	0.038	0.027	-0.07	-0.016	-0.099
PPT1 (UniProt P50897)	0.01	-0.011	0.018	-0.003	0.04	0.007	0.01	0.024	0.036	-0.009
PRKAB1 (UniProt Q9Y478)	0.043	0.15	0.052	-0.011	-0.06	0.024	0.019	0.026	-0.076	0.068
PSMC5 (UniProt P62195)	-0.116	-0.044	-0.029	0.021	-0.022	-0.03	-0.007	0.019	0.021	-0.032
PDS5B (UniProt Q9NTI5)	-0.023	0.002	0.001	0.043	0.092	0.12	0.061	0.013	-0.302	-0.287
PRKAB2 (UniProt O43741)	-0.054	0.29	0.103	0.032	-0.022	-0.115	0.203	0.144	-0.218	0.064
RAB11FIP1 (UniProt Q6WKZ4)	0.004	0.074	0.078	-0.039	0.02	-0.004	0.031	0.009	-0.049	0.027

Target	log2 fold change (erlotinib)	log2 fold change [1]	log2 fold change [2]	log2 fold change [3]	log2 fold change [4]	log2 fold change [5]	log2 fold change [6]	log2 fold change [7]	log2 fold change [8]	log2 fold change [9]
PEX7 (UniProt O00628)	0.021	0.034	0.034	0.276 (active)	0.08	-0.117	0.039	-0.041	-0.031	0.063
PRKACB isoform 2 (UniProt P22694)	0.013	0.049	-0.065	0.072	0.007	0.008	-0.034	-0.096	-0.095	0.007
PRKAG1 isoform 3 (UniProt P54619)	0.025	0.038	-0.016	-0.012	0.083	0.032	0.037	-0.015	-0.007	0.045
POGLUT1 (UniProt Q8NBL1)	0.006	-0.046	-0.041	-0.004	0.055	0.026	0.167	-0.013	-0.007	-0.041
PELO (UniProt Q9BRX2)	0.153	0.017	-0.108	0.074	0.105	-0.104	0.079	0.021	-0.097	-0.058
PLCB3 (UniProt Q01970)	-0.004	0.028	0.005	0.023	0.054	0.016	-0.011	0.034	-0.057	-0.07
PFAS (UniProt O15067)	-0.011	0.141	0.066	0.205	0.034	-0.22	0.087	0.068	-0.01	-0.146
PSMC2 (UniProt P35998)	-0.05	-0.054	-0.057	0.008	-0.001	-0.03	0.019	0.02	-0.007	-0.031
PPP1CA (UniProt P62136)	0.026	-0.002	-0.015	-0.006	0.036	-0.005	0.001	-0.03	-0.004	0.009
PPIL1 (UniProt Q9Y3C6)	0.019	-0.009	-0.027	-0.012	0.024	0.061	-0.013	-0.025	-0.007	-0.027
QRICH1 (UniProt Q2TAL8)	0.066	0.361	-0.023	0	0.282	0.059	-0.053	-0.007	0.014	-0.076
PIP4P2 (UniProt Q8N4L2)	0.014	-0.066	0.026	0.039	0.009	0.145	0.063	-0.002	0.014	-0.007
PITRM1 isoform 2 (UniProt Q5JRX3)	-0.004	-0.008	0.012	0.005	0.118	0.007	0.041	0.03	0.023	0.153
PFDN1 (UniProt O60925)	-0.018	0.012	0.263	0.07	0.056	0.063	0.137	0.047	-0.091	-0.057
PTGR2 (UniProt Q8N8N7)	-0.015	-0.027	0.016	-0.023	0.365	-0.01	0.062	0.056	-0.023	0.131
PCYT1B (UniProt Q9Y5K3)	0.05	0.068	-0.043	0.023	0.078	0.079	-0.066	0.004	0.01	-0.003
POLR2B (UniProt P30876)	-0.008	-0.014	-0.025	0.024	-0.006	0.047	0.045	0.009	0.068	-0.063
PIP4K2A (UniProt P48426)	0.172	0.028	0.075	-0.058	-0.065	0.287	0.108	0.076	0.162	-0.013
PCNT (UniProt O95613)	0.284	-0.138	-0.095	-0.099	0.15	-0.023	-0.079	-0.097	0.065	-0.021
PLBD1 (UniProt Q6P4A8)	0.05	-0.008	0.024	0.037	0.09	0.024	0.036	-0.01	0.037	0.009

Target	log2 fold change (erlotinib)	log2 fold change [1]	log2 fold change [2]	log2 fold change [3]	log2 fold change [4]	log2 fold change [5]	log2 fold change [6]	log2 fold change [7]	log2 fold change [8]	log2 fold change [9]
PPP2R5A (UniProt Q15172)	0.011	0.098	0.009	-0.022	0.018	0.055	0.078	0.017	0	-0.015
PTTG1 (UniProt O95997)	-0.024	0.094	-0.024	0.029	-0.043	-0.005	-0.205	-0.045	-0.024	-0.093
PARL (UniProt Q9H300)	-0.019	0.015	0.011	-0.011	0.016	0.044	0.026	-0.012	0.015	0.017
PSMD13 (UniProt Q9UNM6)	-0.091	-0.026	-0.076	0.002	-0.02	0.013	-0.002	0.044	-0.008	-0.069
PSMD11 (UniProt O00231)	-0.097	-0.023	-0.039	0.007	-0.035	-0.035	0.058	0.047	-0.033	-0.026
PRKD2 isoform 3 (UniProt Q9BZL6)	0.04	0.214	0.022	0.055	0.003	0.004	-0.126	-0.347	-0.04	-0.075
PEX16 isoform 2 (UniProt Q9Y5Y5)	0.081	-0.044	0.147	0.013	0.085	0.06	0.008	-0.004	-0.031	0.051
PJA2 (UniProt O43164)	-0.006	-0.047	-0.049	0.018	0.003	0.071	-0.061	-0.112	-0.024	-0.009
PRKACA (UniProt P17612)	0.013	0.033	-0.054	-0.016	-0.034	0.042	0.087	-0.025	-0.142	0.047
PDIK1L (UniProt Q8N165)	-0.075	0.083	-0.031	-0.052	0.034	0.115	-0.034	0.197	0.023	-0.007
PBX2 (UniProt P40425)	0.111	0.076	0.055	0.007	0.009	-0.039	0.091	-0.098	-0.036	-0.269
PUF60 (UniProt Q9UHX1)	-0.011	0.172	-0.005	0.014	-0.071	-0.026	0.013	0.02	-0.072	-0.141
PCLAF (UniProt Q15004)	0.073	-0.017	-0.066	0.016	-0.039	0.033	-0.105	-0.13	-0.036	0.032
PCK2 (UniProt Q16822)	0.025	-0.224 (active)	0.108	-0.009	0.038	-0.016	-0.023	0.072	-0.018	-0.001
PSME4 (UniProt Q14997)	-0.011	0.017	-0.028	0.065	0.055	0.022	-0.007	0.027	0.008	0.014
PUM1 isoform 3 (UniProt Q14671)	-0.023	0	0.04	0.034	0.047	0.003	-0.013	0.003	-0.057	0.028
PIGH (UniProt Q14442)	-0.036	0.068	0.049	0.027	0.042	-0.03	-0.065	-0.054	-0.005	0.009
PSMD2 (UniProt Q13200)	-0.095	-0.095	-0.042	-0.001	-0.043	-0.024	0.007	0.016	0.005	-0.021
POLA1 (UniProt P09884)	0.03	0.038	0.042	-0.023	-0.032	0	-0.013	0.021	0.006	-0.022
